Experimental data taken from PubChem BioAssay AID1159580 (chemical genetic matrix, 2015).
About 2,000 (36%) of roughly 5,500 compounds were called active. Inconclusive results (about 18%) are left out. Cut-off read from the data, not from the text of the source: active = normalized growth mostly below about 0.91 (no sharp cut-off); inconclusive = no clear call, values can overlap the other calls; inactive = mostly above about 0.92. The list shows a part of the results.

Assay: chemical genetic growth profiling, strain panel (AID 1159580);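 note: tested at 20 µM; growth read once vehicle control cultures reached saturation at 30 °C; 1 = growth at the plate median or of vehicle wells; lower values mean less growth of the strain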
Details: growth OD

Measured: normalized growth

CCS(=O)CCSP(=O)(OC)OC (stereo unspecified)
inactive: S. cerevisiae deletion strains, locus YAL013W, strain DEP1, active compounds read low 1.01 | S. cerevisiae deletion strains, locus YBR021W, strain FUR4, active compounds read low 1 | S. cerevisiae deletion strains, locus YBR229C, strain ROT2, active compounds read low 1.02 | S. cerevisiae deletion strains, locus YCL029C, strain bik1, active compounds read low 1 | S. cerevisiae deletion strains, locus YDL035C, strain GPR1, active compounds read low 1.01 | S. cerevisiae deletion strains, locus YDL074C, strain BRE1, active compounds read low 0.998 | S. cerevisiae deletion strains, locus YDL101C, strain DUN1, active compounds read low 1.01 | S. cerevisiae deletion strains, locus YDL134C, strain PPH21, active compounds read low 1.01 | S. cerevisiae deletion strains, locus YDL185W, strain tfp1, active compounds read low 1.01 | S. cerevisiae deletion strains, locus YDL192W, strain arf1, active compounds read low 1 | S. cerevisiae deletion strains, locus YDR101C, strain arx1, active compounds read low 1 | S. cerevisiae deletion strains, locus YDR150W, strain NUM1, active compounds read low 1.01 | S. cerevisiae deletion strains, locus YDR162C, strain NBP2, active compounds read low 1.03 | S. cerevisiae deletion strains, locus YDR318W, strain mcm21, active compounds read low 1.01 | S. cerevisiae deletion strains, locus YDR388W, active compounds read low 1.01 | S. cerevisiae deletion strains, locus YDR502C, strain sam2, active compounds read low 0.995 | S. cerevisiae deletion strains, locus YEL061C, strain CIN8, active compounds read low 1.02 | S. cerevisiae deletion strains, locus YER110C, active compounds read low 1.01 | S. cerevisiae deletion strains, locus YER155C, strain BEM2, active compounds read low 1.02 | S. cerevisiae deletion strains, locus YER167W, strain BCK2, active compounds read low 1.02 | S. cerevisiae deletion strains, locus YGL078C, strain dbp3, active compounds read low 1.01 | S. cerevisiae deletion strains, locus YGL086W, strain mad1, active compounds read low 1 | S. cerevisiae deletion strains, locus YGL248W, strain PDE1, active compounds read low 1.01 | S. cerevisiae deletion strains, locus YGR078C, strain PAC10, active compounds read low 1.02 | S. cerevisiae deletion strains, locus YGR135W, strain pre9, active compounds read low 1.01 | S. cerevisiae deletion strains, locus YGR229C, strain SMI1, active compounds read low 0.999 | S. cerevisiae deletion strains, locus YGR252W, strain gcn5, active compounds read low 0.945 | S. cerevisiae deletion strains, locus YHR030C, strain SLT2, active compounds read low 1 | S. cerevisiae deletion strains, locus YHR079C, strain IRE1 (second series), active compounds read low 1.01 | S. cerevisiae deletion strains, locus YHR094C, strain hxt1, active compounds read low 1.01 | S. cerevisiae deletion strains, locus YHR129C, strain ARP1, active compounds read low 1.02 | S. cerevisiae deletion strains, locus YHR200W, strain rpn10, active compounds read low 1 | S. cerevisiae deletion strains, locus YIL066C, strain RNR3, active compounds read low 1.03 | S. cerevisiae deletion strains, locus YIL073C, strain SPO22, active compounds read low 1.06 | S. cerevisiae deletion strains, locus YIL125W, strain kgd1, active compounds read low 0.997 | S. cerevisiae deletion strains, locus YIR030C, strain dcg1, active compounds read low 1.01 | S. cerevisiae deletion strains, locus YJL095W, strain BCK1, active compounds read low 1.03 | S. cerevisiae deletion strains, locus YJL134W, strain LCB3, active compounds read low 1.01 | S. cerevisiae deletion strains, locus YJL168C, strain set2, active compounds read low 1 | S. cerevisiae deletion strains, locus YJL187C, strain SWE1 (second series), active compounds read low 1.02 | S. cerevisiae deletion strains, locus YJR043C, strain POL32, active compounds read low 1.02 | S. cerevisiae deletion strains, locus YJR075W, strain HOC1, active compounds read low 0.99 | S. cerevisiae deletion strains, locus YKL009W, strain mrt4, active compounds read low 0.977 | S. cerevisiae deletion strains, locus YKL068W, active compounds read low 1 | S. cerevisiae deletion strains, locus YKL085W, strain MDH1 (second series), active compounds read low 1.01 | S. cerevisiae deletion strains, locus YKL085W, strain MDH1, active compounds read low 1.01 | S. cerevisiae deletion strains, locus YKL190W, strain CNB1, active compounds read low 1.01 | S. cerevisiae deletion strains, locus YKR001C, strain vps1, active compounds read low 1 | S. cerevisiae deletion strains, locus YLR039C, strain RIC1, active compounds read low 1.04 | S. cerevisiae deletion strains, locus YLR058C, strain SHM2, active compounds read low 1.02 | S. cerevisiae deletion strains, locus YLR102C, strain apc9, active compounds read low 1 | S. cerevisiae deletion strains, locus YLR262C, strain YPT6, active compounds read low 1.02 | S. cerevisiae deletion strains, locus YLR268W, strain sec22, active compounds read low 0.999 | S. cerevisiae deletion strains, locus YLR330W, strain CHS5, active compounds read low 1.01 | S. cerevisiae deletion strains, locus YLR342W, strain FKS1 (second series), active compounds read low 1.02 | S. cerevisiae deletion strains, locus YLR371W, strain rom2, active compounds read low 0.999 | S. cerevisiae deletion strains, locus YLR418C, strain cdc73, active compounds read low 0.984 | S. cerevisiae deletion strains, locus YML016C, strain PPZ1, active compounds read low 1.01 | S. cerevisiae deletion strains, locus YML032C, strain rad52, active compounds read low 1.01 | S. cerevisiae deletion strains, locus YML124C, strain tub3, active compounds read low 1.01 | S. cerevisiae deletion strains, locus YMR078C, strain ctf18, active compounds read low 1.01 | S. cerevisiae deletion strains, locus YMR223W, strain ubp8, active compounds read low 1 | S. cerevisiae deletion strains, locus YMR263W, strain SAP30, active compounds read low 1.02 | S. cerevisiae deletion strains, locus YMR307W, strain GAS1, active compounds read low 1 | S. cerevisiae deletion strains, locus YNL067W, strain RPL9B, active compounds read low 1.01 | S. cerevisiae deletion strains, locus YNL128W, strain TEP1, active compounds read low 1.02 | S. cerevisiae deletion strains, locus YNL153C, strain GIM3, active compounds read low 1.01 | S. cerevisiae deletion strains, locus YNL233W, strain BNI4, active compounds read low 1.01 | S. cerevisiae deletion strains, locus YNL250W, strain rad50, active compounds read low 1.01 | S. cerevisiae deletion strains, locus YNL271C, strain bni1, active compounds read low 1 | S. cerevisiae deletion strains, locus YNL298W, strain CLA4, active compounds read low 1.01 | S. cerevisiae deletion strains, locus YNL307C, strain MCK1, active compounds read low 1.01 | S. cerevisiae deletion strains, locus YNL322C, strain KRE1, active compounds read low 1.01 | S. cerevisiae deletion strains, locus YNR052C, strain pop2, active compounds read low 1 | S. cerevisiae deletion strains, locus YOL006C, strain TOP1, active compounds read low 1.01 | S. cerevisiae deletion strains, locus YOL012C, strain htz1 0.877 | S. cerevisiae deletion strains, locus YOL147C, strain pex11, active compounds read low 1 | S. cerevisiae deletion strains, locus YOR061W, strain CKA2, active compounds read low 1.01 | S. cerevisiae deletion strains, locus YOR069W, strain VPS5, active compounds read low 1 | S. cerevisiae deletion strains, locus YOR136W, strain idh2, active compounds read low 1 | S. cerevisiae deletion strains, locus YOR144C, strain elg1, active compounds read low 1.01 | S. cerevisiae deletion strains, locus YOR184W, strain ser1, active compounds read low 1 | S. cerevisiae deletion strains, locus YOR316C, strain cot1, active compounds read low 1 | S. cerevisiae deletion strains, locus YPL055C, strain LGE1, active compounds read low 1.01 | S. cerevisiae deletion strains, locus YPL241C, strain CIN2, active compounds read low 1.01 | S. cerevisiae deletion strains, locus YPR119W, strain clb2, active compounds read low 1.01 | S. cerevisiae deletion strains, locus YPR141C, strain kar3, active compounds read low 0.997 | S. cerevisiae deletion strains, locus YPR163C, strain tif3, active compounds read low 1.01 | S. cerevisiae deletion strains, locus YPR167C, strain met16, active compounds read low 0.998 | S. cerevisiae deletion strains, strain wtn01, active compounds read low 0.996 | S. cerevisiae strains, strain wild type, active compounds read low 1.01
